This is one part of a sample in which hits are shown more often than they occur.
Artemis inh = Artemis endonuclease inhibitors, primary screen, biochemical, fluorescence intensity, FAM/BHQ-1 hairpin substrate. recombinant Artemis, quenched FAM hairpin cleavage fluorescence. inhibition, % at 10 µM. 30,000 tested, 0.78% active. AID 686954, 2013;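 active = at 10 µM dose, at least 30% inhibition, measured as corrected fluorescence normalized to stimulator and neutral control wells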
Target sequence (Q96SD1 whole entry, looked up): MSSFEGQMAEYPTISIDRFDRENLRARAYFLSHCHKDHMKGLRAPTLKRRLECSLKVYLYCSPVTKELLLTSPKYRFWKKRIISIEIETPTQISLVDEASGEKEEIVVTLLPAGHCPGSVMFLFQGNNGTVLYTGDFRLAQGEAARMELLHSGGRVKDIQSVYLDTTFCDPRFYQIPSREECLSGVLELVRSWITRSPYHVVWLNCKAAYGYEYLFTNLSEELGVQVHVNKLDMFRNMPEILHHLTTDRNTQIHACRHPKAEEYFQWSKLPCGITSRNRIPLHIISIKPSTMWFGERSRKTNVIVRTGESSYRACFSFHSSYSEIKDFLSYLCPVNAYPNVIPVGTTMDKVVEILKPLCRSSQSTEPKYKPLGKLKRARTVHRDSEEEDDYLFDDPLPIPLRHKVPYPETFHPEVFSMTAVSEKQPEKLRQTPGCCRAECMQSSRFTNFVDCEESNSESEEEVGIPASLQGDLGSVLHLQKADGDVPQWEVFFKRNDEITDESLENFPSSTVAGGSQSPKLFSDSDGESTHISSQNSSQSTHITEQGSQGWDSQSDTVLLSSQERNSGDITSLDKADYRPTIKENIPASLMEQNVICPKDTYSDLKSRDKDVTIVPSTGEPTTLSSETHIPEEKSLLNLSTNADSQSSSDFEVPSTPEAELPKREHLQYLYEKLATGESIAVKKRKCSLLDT
* hit, by the source's call.

SMILES | Artemis inh
COC(=O)/C=C/C(=O)Nc1cccnc1 | 35.5*
CCN(CC)C(=O)c1sc(NC(=O)c2ccc(C)c([N+](=O)[O-])c2)c(C#N)c1C | 2.6
Cc1cc2c(c(=O)o1)C(Cc1ccccc1)C(C#N)=C(N)O2 (stereo not given) | -9.9
O=C(Cc1cccs1)Nc1ccc(-c2nnc(-c3ccccc3)o2)cc1 | -2.4
Clc1ccc(COc2ccccn2)cc1Cl | -2.8
N#Cc1c(N)sc2c1CCN(CCc1ccccc1)C2 | 14.2
COc1ccc(C2CC(c3ccccc3)n3nc(NC(=O)c4cccs4)nc3N2)cc1 (stereo not given) | 58.6*
CCOC(=O)C1CCCN(C(=O)Cc2ccc(Cl)cc2)C1 (stereo not given) | -1.8
Cc1cc(C)c2cc(CN(Cc3ccc4c(c3)OCO4)Cc3nnnn3Cc3ccco3)c(=O)[nH]c2c1 | 40.2*
CCc1ccc2[nH]c(=O)c(CN(Cc3ccccc3)Cc3nnnn3Cc3ccco3)cc2c1 | 21.1
O=C(NCc1ccccn1)C1CCCN(S(=O)(=O)c2cccc3nsnc23)C1 (stereo not given) | 2.2
COc1ccc(Nc2nc(N3CCCC3)c3ccccc3n2)cc1 | 33.4*
COc1cccc(Nc2nc(NCCO)c3ccccc3n2)c1 | -7.2
Cc1ccc(C(=O)c2ccccc2C(=O)O)s1 | 8.6
CCOc1cc(/C=C2\N=C(SC)SC2=O)cc([N+](=O)[O-])c1OC(C)=O | 33.4*
CCOc1ccc(/C(O)=C2\C(=O)C(=O)N(c3cc(C)on3)C2c2ccccc2OC)cc1 (stereo not given) | 3.3
CCOC(=O)N1CCN(Cc2nc(N)nc(Nc3ccc(Oc4ccccc4)cc3)n2)CC1 | 39.2*
CCOc1ccc(OCC)c(NC(=O)C2CCCN(S(=O)(=O)c3cccs3)C2)c1 (stereo not given) | -1.9
CN1/C(=C\C(=O)COc2ccc3c(c2)OCO3)C(C)(C)c2ccccc21 | 1.3
Clc1cc(CSc2ccccc2)nc(-c2ccccc2)n1 | -0.2
O=C(Nc1cccnc1)C1(F)C(F)(F)C(F)(F)C(F)(F)C(F)(F)C1(F)F | -2.4
Cc1oc2c(c1C(=O)c1ccc(Cl)cc1)C(=O)C(=O)c1ccccc1-2 | 50.4*
CCN(CC)CCN1C(=O)C(=O)/C(=C(/O)c2ccc(OC)cc2)C1c1ccco1 (stereo not given) | -1.5
CCCCCCn1cnc2c(c1=O)c1nc3ccccc3nc1n2Cc1cccs1 | 0.1
CC(C)CNS(=O)(=O)c1ccc(OCC(=O)NCC2CCCO2)c(Cl)c1 (stereo not given) | -2.4
SMILES | Artemis inh
CC(=O)c1cc2c(cc1NC(=O)C1CC1)OCO2 | -9.2
CCOc1ccc(N2CC(C(=O)Nc3ncccc3C)CC2=O)cc1 (stereo not given) | -3.3
COc1cc(C=O)ccc1OCCOCCOc1c(C)cc(Cl)cc1Cl | 4.5
O=C(O)CCC(=O)Nc1nc(-c2ccccc2)cs1 | 1.8
O=C(O)c1ccccc1C(=O)c1cccs1 | -3.1
O=c1cc(-c2ccccc2)nc2nc(-c3ccccc3)[nH]n12 | 5.1
COc1ccc(C(=O)Nc2ccc(N3CCCC3)cc2)cc1 | 61.8*
Cc1cc(Cl)cc(Br)c1OCCNCC(C)O (stereo not given) | 30.6*
CCOc1c(OC(C)=O)ccc(/C=C2\N=C(SCC)SC2=O)c1[N+](=O)[O-] | 30.1*
Cc1cc(C(=O)OCC(=O)Nc2ncc(C(F)(F)F)cc2Cl)c(C)o1 | 12.5
COc1ccc(C(=O)c2ccc(Cl)cc2)cc1 | -1.5
COc1cc2ccccc2cc1C(=O)Nc1cccnc1 | -1.3
CCOc1ccc(C(=O)CSc2nnc(N)s2)cc1 | 9.3
c1ccc(-c2nc(N3CCCCCC3)c3ccccc3n2)nc1 | 78.2*
COc1ccc2nc(NC(=O)C3CCN(S(=O)(=O)c4cnc[nH]4)CC3)sc2c1 | 3.6
COc1ccccc1N/C(N)=N/c1nc(CSc2ccc(C)cc2)cc(=O)[nH]1 | 30.3*
CCCCCCn1cnc2c(c1=O)c1nc3ccccc3nc1n2/N=C/c1ccco1 | 31.8*
O=C(COc1ccc(Br)cc1)Nc1ccc([N+](=O)[O-])cn1 | 1.4
Nc1[nH]nc2nc(NCc3ccccc3)c3c(c12)CCN(Cc1ccccc1)C3 | -2.6
NC(=O)C1CCN(C(c2ccccc2Cl)c2nnnn2Cc2ccc3c(c2)OCO3)CC1 (stereo not given) | -1.1
Cc1ccc(C)n1-c1sccc1C(=O)O | 32.8*
CCOc1ccc(OCC)c(NC(=O)c2ccc(CNc3c(N4CCOCC4)c(=O)c3=O)cc2)c1 | -2.2
CCOC(=O)c1c(C#N)cnn1-c1ccc(C)cc1 | -1.2
CCCc1nc2ccccc2c(=O)n1/N=C/c1c(C)[nH]n(-c2ccc(C)cc2)c1=O | 14.7
CCOCCCNC(=O)C(c1ccc(C)cc1)N(Cc1ccc2c(c1)OCO2)C(=O)c1cnccn1 (stereo not given) | 4.0
SMILES | Artemis inh
O=c1cc(NCc2ccco2)c2ccccc2o1 | -1.4
COc1ccc(C(=O)c2c(C(F)(F)F)oc3c2C(=O)c2ccccc2C3=O)cc1 | 27.6
COc1cc(CNCCc2c[nH]c3ccccc23)ccc1OCc1ccc(F)cc1 | 10.5
Oc1c(Br)cc(Br)cc1/C=N/c1nc2c(s1)CCCC2 | -1.9
c1ccc(-c2nc(N3CCOCC3)c3ccccc3n2)nc1 | 8.2
Cc1ccc(S(=O)(=O)/N=C(\c2ccc(F)cc2)n2c(C)nc3ccccc32)cc1 | -0.9
Cc1cc(C)c(S(=O)(=O)N(C2=NCCS2)S(=O)(=O)c2c(C)cc(C)cc2C)c(C)c1 | 7.8
c1ccc2c(N3CCCC3)nc(-c3ccncc3)nc2c1 | 3.2
Cc1cc(Cl)ccc1NC(=S)NCCC(c1ccccc1)c1ccccc1 | 15.5
Cc1cc(NC(=O)COC(=O)CCC(=O)c2ccc(F)cc2)no1 | 4.5
O=C(c1ccc(O)cc1)c1ccc(Cl)cc1 | 8.2
Cc1ccc(C2C(C=Nc3c(C)n(C)n(-c4ccccc4)c3=O)=C(c3ccccc3)Oc3ccccc32)cc1 (stereo not given) | 4.7
Cc1ccc2[nH]c(=O)c(CN(Cc3ccc4c(c3)OCO4)Cc3nnnn3Cc3ccco3)cc2c1 | 35.1*
CCn1c(COc2ccc(C)cc2)nnc1SCC(=O)Nc1ccc2c(c1)OCCO2 | -0.8
O=c1cc(-c2ccccc2)nc2nc(COc3ccccc3)[nH]n12 | 5.2
COc1ccc(/C=C2\N=C(SC)SC2=O)cc1OC | -1.7
Cc1cc(=O)[nH]c(/N=C(\N)Nc2cccc3ccccc23)n1 | -2.5
N#Cc1c(N)n(CCNC(=O)c2ccc(Cl)cc2)c2nc3ccccc3nc12 | -0.4
COc1ccccc1NC(=O)CSc1nnc(CNC(=O)COc2ccc(Cl)cc2)o1 | 11.7
CCOc1ccc(C(=O)Nc2ccc(N3CCCC3)cc2)cc1 | 27.2
COc1ccc(N/C(N)=N/c2nc(CSc3ccc(C)cc3)cc(=O)[nH]2)cc1 | 14.2
Oc1ccc2ccccc2c1/C=N/c1nc2c(s1)CCCC2 | 62.5*
COc1ccc(NS(=O)(=O)c2ccc3oc(SC4CCOC4=O)nc3c2)cc1 (stereo not given) | 6.4
Cc1nc2c(c(=O)n1CCC1=CCCCC1)c1nc3ccccc3nc1n2/N=C/c1ccco1 | 41.1*
O=C(N/N=C/c1ccc(O)cc1)c1ccc(COc2cc(Cl)ccc2Cl)o1 | 9.0
SMILES | Artemis inh
CCO/C(C)=N/n1c2nc3ccccc3nc2c2c(=O)n(C3CCCC3)c(C)nc21 | 3.1
Cc1ccc(Nc2nc(N)nc(CN3CCN(Cc4ccc5c(c4)OCO5)CC3)n2)cc1 | 1.5
CCCCn1c2nc3ccccc3nc2c2c(=O)n(CCC)cnc21 | 6.7
CC1=CC(C)(C)N(C(=O)CSc2nnc(N)s2)c2c(C)cc(C)cc21 | -0.2
Cn1c(CSc2nc3ccccc3s2)nnc1SCC(=O)NCCCN1CCOCC1 | 0.4
O=C(O)CC1NC(=O)N(c2ccc(Cl)cc2)C1=O (stereo not given) | 8.3
CN(Cc1ccccc1)c1nc2c(c(=O)[nH]c(=O)n2C)n1CCOc1ccccc1 | 7.1
COC(=O)CN1CCN(C(=O)c2ccc(F)cc2)c2ccccc2C1 | -11.5
